According to PubChem BioAssay (NCI):
The panel holds about 83,000 compounds, 20% with a hit somewhere; the sample as a whole holds those more often.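 Single-concentration screen, 48 h exposure, 96-well plates. Endpoint: percent growth. Below 10 = active.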

Assays:
Assay in all cases: NCI-60 one-dose screen, 48 h (100 = growth as untreated, 0 = no growth, -100 = all killed)
Conditions in all cases: 10 µM
NCI-H23 lung = tested on: NCI-H23 lung
NCI-H226 lung = tested on: NCI-H226 lung
NCI-H322M lung = tested on: NCI-H322M lung
HOP-62 NSCLC = tested on: HOP-62 NSCLC
NCI-H460 lung = tested on: NCI-H460 lung
HOP-92 NSCLC = tested on: HOP-92 NSCLC
NCI-H522 lung = tested on: NCI-H522 lung
A549/ATCC NSCLC = tested on: A549/ATCC NSCLC
786-0 renal = tested on: 786-0 renal
COLO 205 colon = tested on: COLO 205 colon
DU-145 prostate = tested on: DU-145 prostate
K-562 leukemia = tested on: K-562 leukemia
MALME-3M melanoma = tested on: MALME-3M melanoma
MDA-MB-231 breast = tested on: MDA-MB-231 breast
RXF 393 renal = tested on: RXF 393 renal
SF-268 CNS = tested on: SF-268 CNS
SF-295 CNS = tested on: SF-295 CNS
SF-539 CNS = tested on: SF-539 CNS
UACC-257 melanoma = tested on: UACC-257 melanoma
M14 melanoma = tested on: M14 melanoma

Measured: growth

CCOC(=O)C(=O)C=P(c1ccccc1)(c1ccccc1)c1ccccc1
inactive: NCI-H23 lung 99.4% | NCI-H226 lung 108% | NCI-H322M lung 98.2% | HOP-62 NSCLC 98.1% | NCI-H460 lung 103% | HOP-92 NSCLC 96.5% | NCI-H522 lung 90.1% | A549/ATCC NSCLC 100% | 786-0 renal 101% | COLO 205 colon 110% | DU-145 prostate 103% | K-562 leukemia 107% | MALME-3M melanoma 102% | MDA-MB-231 breast 99.2% | RXF 393 renal 106% | SF-268 CNS 97.9% | SF-295 CNS 97.8% | SF-539 CNS 103% | UACC-257 melanoma 111% | M14 melanoma 109%

CCOC(=O)c1[nH]c(C)c(C(=O)O)c1C
inactive: NCI-H23 lung 109% | NCI-H226 lung 101% | NCI-H322M lung 91.8% | HOP-62 NSCLC 111% | NCI-H460 lung 110% | HOP-92 NSCLC 104% | NCI-H522 lung 90.4% | A549/ATCC NSCLC 76.2% | 786-0 renal 110% | COLO 205 colon 112% | DU-145 prostate 114% | K-562 leukemia 102% | MALME-3M melanoma 122% | MDA-MB-231 breast 107% | RXF 393 renal 115% | SF-268 CNS 105% | SF-295 CNS 122% | SF-539 CNS 105% | UACC-257 melanoma 111% | M14 melanoma 124%

CCOC(=O)CCCS(C)(=O)=O
inactive: NCI-H23 lung 98.6% | NCI-H226 lung 109% | NCI-H322M lung 120% | HOP-62 NSCLC 102% | NCI-H460 lung 110% | HOP-92 NSCLC 87% | NCI-H522 lung 109% | A549/ATCC NSCLC 109% | 786-0 renal 110% | COLO 205 colon 110% | DU-145 prostate 117% | K-562 leukemia 113% | MALME-3M melanoma 105% | MDA-MB-231 breast 99% | RXF 393 renal 113% | SF-268 CNS 108% | SF-295 CNS 117% | SF-539 CNS 97.7% | UACC-257 melanoma 108%

CC(=O)OCCC(C)CCC=C(C)C (configuration not stated)
inactive: NCI-H23 lung 105% | NCI-H226 lung 105% | NCI-H322M lung 114% | HOP-62 NSCLC 108% | NCI-H460 lung 104% | HOP-92 NSCLC 98.8% | NCI-H522 lung 92.7% | A549/ATCC NSCLC 101% | 786-0 renal 108% | COLO 205 colon 114% | DU-145 prostate 107% | K-562 leukemia 98.5% | MALME-3M melanoma 114% | MDA-MB-231 breast 98.1% | RXF 393 renal 116% | SF-268 CNS 97.2% | SF-295 CNS 106% | SF-539 CNS 99.1% | UACC-257 melanoma 106%

C=C1CC/C=C(\C)C(=O)C[C@@H]2[C@@H]1CC2(C)C
inactive: NCI-H23 lung 107% | NCI-H226 lung 107% | NCI-H322M lung 119% | HOP-62 NSCLC 119% | NCI-H460 lung 107% | HOP-92 NSCLC 88.4% | NCI-H522 lung 85.3% | A549/ATCC NSCLC 109% | 786-0 renal 104% | COLO 205 colon 110% | DU-145 prostate 102% | K-562 leukemia 102% | MALME-3M melanoma 103% | MDA-MB-231 breast 125% | RXF 393 renal 55.1% | SF-268 CNS 99.5% | SF-295 CNS 108% | SF-539 CNS 107% | UACC-257 melanoma 111% | M14 melanoma 98.3%

O=S(=O)(O)CC(O)CN1CCN(CCO)CC1 (configuration not stated)
inactive: NCI-H23 lung 94.2% | NCI-H226 lung 108% | NCI-H322M lung 112% | HOP-62 NSCLC 110% | NCI-H460 lung 114% | HOP-92 NSCLC 86.2% | NCI-H522 lung 89% | A549/ATCC NSCLC 98.8% | 786-0 renal 105% | COLO 205 colon 106% | DU-145 prostate 111% | K-562 leukemia 97.4% | MALME-3M melanoma 114% | MDA-MB-231 breast 119% | RXF 393 renal 105% | SF-268 CNS 109% | SF-295 CNS 119% | SF-539 CNS 111% | UACC-257 melanoma 97.8% | M14 melanoma 105%

CC(C)C(C#N)(C(C)C)C(C)C
inactive: NCI-H23 lung 104% | NCI-H226 lung 104% | NCI-H322M lung 107% | HOP-62 NSCLC 101% | NCI-H460 lung 102% | HOP-92 NSCLC 95.5% | NCI-H522 lung 92% | A549/ATCC NSCLC 97.1% | 786-0 renal 113% | COLO 205 colon 109% | DU-145 prostate 111% | K-562 leukemia 114% | MALME-3M melanoma 92.9% | MDA-MB-231 breast 104% | RXF 393 renal 115% | SF-268 CNS 98.1% | SF-295 CNS 103% | SF-539 CNS 104% | UACC-257 melanoma 96%

CC(=O)N(C)c1ccc([N+](=O)[O-])cc1
inactive: NCI-H23 lung 101% | NCI-H226 lung 105% | NCI-H322M lung 114% | HOP-62 NSCLC 111% | NCI-H460 lung 117% | HOP-92 NSCLC 94.5% | NCI-H522 lung 106% | A549/ATCC NSCLC 106% | 786-0 renal 105% | COLO 205 colon 114% | DU-145 prostate 122% | K-562 leukemia 111% | MALME-3M melanoma 144% | MDA-MB-231 breast 102% | RXF 393 renal 102% | SF-268 CNS 116% | SF-295 CNS 107% | SF-539 CNS 106% | UACC-257 melanoma 110% | M14 melanoma 108%
